Data on 15 molecules can be found in ChEMBL document CHEMBL1961873, “Compounds: GSK PKIS; Assays: Nanosyn kinase panel” (2012).

The structures appear in SMILES notation. Where “and” joins values, the source holds several entries; their conditions need not be identical. Equal values may be shown once.
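Note: each value is a mean percent inhibition of HIPK1.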

The target of this assay is Homeodomain-interacting protein kinase 1 (Homo sapiens) (UniProt Q86Z02). Conditions: at 0.1 µM.
Sequence of Homeodomain-interacting protein kinase 1 (Homo sapiens) (Q86Z02 whole entry, looked up): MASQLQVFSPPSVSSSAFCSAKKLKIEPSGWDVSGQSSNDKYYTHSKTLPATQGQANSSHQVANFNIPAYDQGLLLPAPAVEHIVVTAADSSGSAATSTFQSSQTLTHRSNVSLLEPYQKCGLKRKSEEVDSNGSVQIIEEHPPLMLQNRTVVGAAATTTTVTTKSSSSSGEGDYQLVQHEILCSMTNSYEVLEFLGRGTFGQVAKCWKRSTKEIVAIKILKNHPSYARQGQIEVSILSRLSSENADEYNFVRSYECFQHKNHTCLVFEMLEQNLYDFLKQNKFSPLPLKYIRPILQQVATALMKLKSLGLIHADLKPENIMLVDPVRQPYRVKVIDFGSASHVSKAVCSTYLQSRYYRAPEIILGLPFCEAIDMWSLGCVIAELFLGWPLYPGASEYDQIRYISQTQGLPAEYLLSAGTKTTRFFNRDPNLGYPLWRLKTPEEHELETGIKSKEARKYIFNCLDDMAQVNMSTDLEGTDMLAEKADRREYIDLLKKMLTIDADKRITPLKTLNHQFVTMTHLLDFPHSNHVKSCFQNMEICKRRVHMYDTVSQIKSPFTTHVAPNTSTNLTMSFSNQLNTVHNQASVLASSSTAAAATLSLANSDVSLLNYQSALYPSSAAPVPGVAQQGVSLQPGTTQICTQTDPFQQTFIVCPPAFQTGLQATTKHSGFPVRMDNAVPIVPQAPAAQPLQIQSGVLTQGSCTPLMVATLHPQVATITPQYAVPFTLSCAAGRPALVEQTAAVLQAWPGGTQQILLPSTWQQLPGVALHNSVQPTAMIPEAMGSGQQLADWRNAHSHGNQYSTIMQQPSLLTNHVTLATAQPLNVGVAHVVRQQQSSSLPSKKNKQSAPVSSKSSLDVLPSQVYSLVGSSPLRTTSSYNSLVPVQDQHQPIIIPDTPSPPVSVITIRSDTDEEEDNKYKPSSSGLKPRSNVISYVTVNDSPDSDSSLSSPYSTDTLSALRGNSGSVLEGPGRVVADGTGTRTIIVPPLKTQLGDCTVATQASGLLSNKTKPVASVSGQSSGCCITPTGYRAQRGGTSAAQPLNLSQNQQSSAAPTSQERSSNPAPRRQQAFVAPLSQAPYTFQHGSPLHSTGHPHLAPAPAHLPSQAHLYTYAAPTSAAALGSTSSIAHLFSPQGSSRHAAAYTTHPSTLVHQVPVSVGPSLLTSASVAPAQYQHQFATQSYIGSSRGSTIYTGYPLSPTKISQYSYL
As a reminder, the inhibition is the relative decrease from the control value, in per cent. For `CNC(=O)c1ncccc1Nc1nc(Nc2cc3c(cc2OC)CCCN3C(=O)CN(C)C)nc2[nH]ccc12`, the inhibition was 3.08%.
On to `Cc1ccc(-c2cc3c(NC(=O)C4CC4)ncnc3o2)cc1`, for which the inhibition was found to be 1.63%.
Regarding `CNC(=O)c1sc(-n2cnc3cc(OC)c(OC)cc32)cc1OCc1ccccc1C(F)(F)F`, the inhibition is -0.45%.
On to `O=C(O[C@H]1CN[C@H](C#Cc2cc3ncnc(Nc4ccc5c(ccn5Cc5cc(F)ccc5F)c4)c3s2)C1)N1CCOCC1`, for which the inhibition worked out at 0.14%.
As for `CN1CCN(Cc2ccc(-c3cc4ncnc(Nc5ccc(OCc6cccc(F)c6)c(Cl)c5)c4s3)o2)CC1`, the inhibition was -3.31% and 2.8%.
On to `CCn1c(-c2nonc2N)nc2cncc(C(=O)NCCNC)c21`, for which the inhibition came to 0.25%.
`CCS(=O)(=O)c1ccc(OC)c(Nc2ncc(-c3cccc(F)c3)o2)c1`: the inhibition came out at 1.26%.
`COC(=O)Nc1nc2cc(Oc3ccc(NC(=O)Nc4ccccc4)cc3)ccc2[nH]1`: the inhibition was 0.47%.
Turning to `COc1c(C(N)=O)cc(-c2ccc(Cl)cc2)cc1-c1ccc(S(N)(=O)=O)cc1`, the inhibition was -1.29%.
`CC1(C)CC(n2cnc(-c3ccc(F)cc3)c2-c2ccnc(N)n2)CC(C)(C)N1`: the inhibition is -1.4%.
As for `CCCNc1cccc(-n2ncc3c(N/N=C/c4ccncc4)ncnc32)c1`, the inhibition came out at 2.78%.
`CN(c1ccc(NC(=O)NCCN2CCOCC2)cc1)c1ccnc(Nc2ccc(CS(C)(=O)=O)cc2)n1`: the inhibition was 2.62%.
Take `CCOc1ccc2c(-c3ccnc(Nc4cc(OC)cc(C(F)(F)F)c4)n3)cnn2n1`: the inhibition was 20.1%.
On to `COc1cccc(-n2ncc3c(N/N=C/c4ccc(C(=O)NCCN(C)C)cc4)ncnc32)c1`, for which the inhibition was 47%.
Turning to `COc1ccc(-c2nn3ncccc3c2-c2ccnc(Nc3ccc(F)c(F)c3)n2)cc1`, the inhibition was 3.8%.
